PubChem BioAssay (EPA / NIEHS)
Records with an inconclusive call do not appear. Active and inactive are the calls of the source. The calls were made as follows, unless noted: active = hit-call score of the fitted dose curve at least 0.9, where 1 is the maximum; inactive = score below 0.9.

Columns and labels:
[1] = ATG_NF_kB_CIS: Attagene CIS-FACTORIAL HepG2 Assay for human Nuclear Factor Kappa B (NF-kB) (AID 2282991); conditions: HepG2 Attagene cis-factorial NF-kB reporter mRNA; actives raise or lower the signal
Procedure, shortened: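 Multiplexed cis-reporter assay in transiently transfected HepG2. 24 h treatment; RNA isolated, RT-PCR, labelled fragments resolved by CE. DMSO baseline.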

[2] = ATG_NRF2_ARE_CIS: Attagene CIS-FACTORIAL HepG2 Assay for human Nuclear Factor Erythroid 2 Related Factor 2 (NFR2) response to Antioxidant Response Elements (ARE) (AID 2282992); conditions: HepG2 Attagene ARE/NRF2 reporter, transcription factor activity; actives raise or lower the signal
Procedure, shortened: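 Endogenous transcription factor activity read out as reporter transcript levels (RT-PCR plus capillary electrophoresis, fluorescence) in transiently transfected HepG2 cells. Measured at 24 h after dosing; gain or loss of signal fitted versus DMSO.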

[3] = ATG_Oct_MLP_CIS: Attagene CIS-FACTORIAL HepG2 Assay for human Octamer-Binding Transcription Factor (Oct) (AID 2282993); conditions: HepG2 Attagene cis-factorial Oct reporter, mRNA; actives raise or lower the signal
Procedure, shortened: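 HepG2 cells transiently transfected with cis-element-driven reporter transcription units (endogenous TF activity); 24 h compound exposure. Reporter mRNA quantified by RT-PCR, 6-FAM labelling, HpaI digestion and capillary electrophoresis; bidirectional fit versus DMSO baseline.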

[4] = molecular target: Cellular tumor antigen p53 (Homo sapiens) (UniProt P04637); test: ATG_p53_CIS: Attagene CIS-FACTORIAL HepG2 Assay for human p53 Transcription Factor (AID 2282994); conditions: HepG2 p53 cis-element reporter, Attagene mRNA; actives raise or lower the signal
Cellular tumor antigen p53 (Homo sapiens), sequence (P04637 whole entry, looked up): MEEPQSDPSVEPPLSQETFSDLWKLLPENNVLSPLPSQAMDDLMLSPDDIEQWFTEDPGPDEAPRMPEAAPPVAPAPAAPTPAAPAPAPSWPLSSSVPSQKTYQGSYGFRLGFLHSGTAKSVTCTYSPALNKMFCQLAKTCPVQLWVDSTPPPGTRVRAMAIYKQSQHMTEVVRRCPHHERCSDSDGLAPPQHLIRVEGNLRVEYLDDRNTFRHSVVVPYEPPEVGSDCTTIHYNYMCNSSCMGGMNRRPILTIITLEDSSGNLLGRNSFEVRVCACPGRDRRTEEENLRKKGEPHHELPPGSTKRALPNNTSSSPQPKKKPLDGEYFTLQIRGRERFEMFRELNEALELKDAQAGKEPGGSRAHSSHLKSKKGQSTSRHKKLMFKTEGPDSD
Procedure, shortened: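 Endogenous p53 activity read in transiently transfected HepG2 from a cis-element-driven reporter transcript after 24 h exposure. RNA reverse-transcribed, PCR-amplified, fluorescently labelled and sized by capillary electrophoresis; gain or loss fitted against DMSO baseline.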

[5] = BSK_3C_TissueFactor: BioMAP Diversity Plus: 3C Assay for Tissue Factor Biomarker Activity (AID 2282997); conditions: BioMAP 3C HUVEC, tissue factor biomarker readout; actives raise or lower the signal
Procedure, shortened: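 Readout: Tissue Factor ELISA. Cells: human primary umbilical vein endothelium. Time: 24 h after dosing. Analysis: bidirectional fit, DMSO baseline.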

[6] = BSK_3C_uPAR: BioMAP Diversity Plus: 3C Assay for Urokinase-type plasminogen activator receptor (uPAR) Biomarker Activity (AID 2282998); conditions: BioMAP 3C HUVEC, uPAR biomarker ELISA; actives raise or lower the signal
Procedure, shortened: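 Primary human umbilical vein endothelial cells, 3C system; surface uPAR measured by ELISA 24 h after dosing. Cytotoxicity via SRB total protein in parallel cultures; bidirectional fit against DMSO.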

[7] = BSK_4H_Eotaxin3: BioMAP Diversity Plus: 4H Assay for Eotaxin 3 Biomarker Activity (AID 2283000); conditions: primary human endothelial cells (HUVEC); actives raise or lower the signal
Procedure, shortened: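 HUVEC, 24 h post-dose, ELISA for Eotaxin-3/CCL26. Gain or loss of signal fitted bidirectionally vs DMSO baseline.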

[8] = molecular target: human Peroxisome Proliferator-activated Receptor alpha (PPARa), PPARA (gene 5465) (UniProt Q07869); test: ATG_PPARa_TRANS: Attagene TRANS-FACTORIAL HepG2 Assay for human Peroxisome Proliferator-activated Receptor alpha (PPARa) (AID 2283001; active = hit-call score of the fitted dose curve at least 0.9, where 1 is the maximum;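 as to AC50: potency for gain of reporter signal over DMSO so agonist or activator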)
human Peroxisome Proliferator-activated Receptor alpha (PPARa), PPARA (gene 5465), sequence (Q07869 whole entry, looked up, the tested form may be a part): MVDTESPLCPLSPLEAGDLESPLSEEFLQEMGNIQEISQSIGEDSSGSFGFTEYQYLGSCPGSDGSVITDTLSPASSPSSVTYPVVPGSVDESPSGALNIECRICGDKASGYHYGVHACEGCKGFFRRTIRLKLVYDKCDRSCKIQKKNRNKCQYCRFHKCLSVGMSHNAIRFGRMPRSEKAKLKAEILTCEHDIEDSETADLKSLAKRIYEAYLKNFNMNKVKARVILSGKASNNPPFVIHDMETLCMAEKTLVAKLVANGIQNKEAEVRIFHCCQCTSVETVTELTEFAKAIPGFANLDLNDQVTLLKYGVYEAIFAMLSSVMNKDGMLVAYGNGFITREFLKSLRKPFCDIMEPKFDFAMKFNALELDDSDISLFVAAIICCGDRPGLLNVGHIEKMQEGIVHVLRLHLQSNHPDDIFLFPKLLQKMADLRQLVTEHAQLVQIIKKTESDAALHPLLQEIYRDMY
Procedure, shortened: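 Exposure: 24 h, transiently transfected HepG2 cells. Endpoint: GAL4-UAS reporter mRNA, RT-PCR with capillary electrophoresis fluorescence. Baseline: DMSO; increases fitted.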

[9] = read-out: Intercellular Adhesion Molecule 1 (ICAM1), ICAM1 (gene 3383); test: BSK_3C_ICAM1: BioMAP Diversity Plus: 3C Assay for Intercellular Adhesion Molecule 1 (ICAM1) Biomarker Activity (AID 2283003); conditions: primary human endothelial cells (HUVEC); actives raise or lower the signal
Procedure, shortened: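 ELISA read-out of ICAM-1; HUVEC (primary human), 3C system, 24 h post-dosing; bidirectional fit vs DMSO baseline.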

[10] = BSK_3C_Proliferation: Cell Proliferation Assessment in the BioMAP Diversity Plus: 3C Assay (AID 2283006); conditions: primary human endothelial cells (HUVEC);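 as to AC50: potency may reflect either rise or fall in cell number versus DMSO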
Procedure, shortened: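 HUVEC, sub-confluent; 48 h chemical exposure; 10% TCA fix, 0.1% SRB stain, A560 total protein. Gain or loss of signal fitted both directions vs DMSO control.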

[11] = molecular target: human RAR-related Orphan Receptor beta (RORb), RORB (gene 6096) (UniProt Q92753); test: ATG_RORb_TRANS: Attagene TRANS-FACTORIAL HepG2 Assay for human RAR-related Orphan Receptor beta (RORb) (AID 2283010; active = hit-call score of the fitted dose curve at least 0.9, where 1 is the maximum)
human RAR-related Orphan Receptor beta (RORb), RORB (gene 6096), sequence (Q92753 whole entry, looked up, the tested form may be a part): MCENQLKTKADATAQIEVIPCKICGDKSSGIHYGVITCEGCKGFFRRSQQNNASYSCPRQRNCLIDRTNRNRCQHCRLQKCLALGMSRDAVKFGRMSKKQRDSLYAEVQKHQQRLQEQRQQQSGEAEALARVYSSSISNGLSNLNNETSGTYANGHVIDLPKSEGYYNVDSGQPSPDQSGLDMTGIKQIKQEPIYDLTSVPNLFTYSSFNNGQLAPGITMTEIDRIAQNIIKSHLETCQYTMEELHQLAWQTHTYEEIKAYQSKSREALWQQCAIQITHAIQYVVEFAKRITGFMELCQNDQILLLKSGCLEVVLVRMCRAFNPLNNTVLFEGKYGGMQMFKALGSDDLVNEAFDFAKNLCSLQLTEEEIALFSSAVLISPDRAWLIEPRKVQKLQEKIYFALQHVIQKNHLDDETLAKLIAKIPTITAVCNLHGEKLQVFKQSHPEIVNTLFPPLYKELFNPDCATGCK
Procedure, shortened: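 HepG2, transient MRTU transfection (GAL4-UAS reporters, exogenous NR-Gal4 chimeras); 24 h compound exposure; total RNA → RT-PCR → 6-FAM primer extension → HpaI digest → CE fluorescence. Positive direction vs DMSO baseline.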

[12] = molecular target: human Retinoid X Receptor beta (RXRb), RXRB (gene 6257) (UniProt P28702); test: ATG_RXRb_TRANS: Attagene TRANS-FACTORIAL HepG2 Assay for human Retinoid X Receptor beta (RXRb) (AID 2283013; active = hit-call score of the fitted dose curve at least 0.9, where 1 is the maximum)
human Retinoid X Receptor beta (RXRb), RXRB (gene 6257), sequence (P28702 whole entry, looked up, the tested form may be a part): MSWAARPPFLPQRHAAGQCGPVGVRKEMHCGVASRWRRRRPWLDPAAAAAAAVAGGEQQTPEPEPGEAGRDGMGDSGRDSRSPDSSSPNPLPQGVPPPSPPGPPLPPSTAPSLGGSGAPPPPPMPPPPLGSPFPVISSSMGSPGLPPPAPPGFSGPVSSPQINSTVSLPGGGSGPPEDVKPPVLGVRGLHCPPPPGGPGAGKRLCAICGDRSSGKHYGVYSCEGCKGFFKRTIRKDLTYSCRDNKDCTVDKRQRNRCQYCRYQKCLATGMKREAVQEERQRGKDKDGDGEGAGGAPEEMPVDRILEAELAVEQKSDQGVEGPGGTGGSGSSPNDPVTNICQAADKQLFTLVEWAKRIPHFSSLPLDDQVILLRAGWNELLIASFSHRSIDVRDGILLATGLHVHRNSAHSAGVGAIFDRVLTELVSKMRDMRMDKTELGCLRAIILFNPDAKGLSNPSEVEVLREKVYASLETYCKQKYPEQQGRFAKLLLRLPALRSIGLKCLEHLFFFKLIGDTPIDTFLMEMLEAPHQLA
Procedure, shortened: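 Read-out: reporter mRNA induction via RT-PCR plus capillary electrophoresis fluorescence, analysed as signal increase relative to DMSO. Cells were human HepG2, transiently transfected with GAL4-UAS reporter constructs and chimeric receptor-Gal4 fusions, dosed for 24 h.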

[13] = molecular target: human Thyroid Receptor alpha (THRa1), THRA (gene 7067) (UniProt P10827); test: ATG_THRa1_TRANS: Attagene TRANS-FACTORIAL HepG2 Assay for human Thyroid Receptor alpha (THRa1) (AID 2283014; active = hit-call score of the fitted dose curve at least 0.9, where 1 is the maximum)
human Thyroid Receptor alpha (THRa1), THRA (gene 7067), sequence (P10827 whole entry, looked up, the tested form may be a part): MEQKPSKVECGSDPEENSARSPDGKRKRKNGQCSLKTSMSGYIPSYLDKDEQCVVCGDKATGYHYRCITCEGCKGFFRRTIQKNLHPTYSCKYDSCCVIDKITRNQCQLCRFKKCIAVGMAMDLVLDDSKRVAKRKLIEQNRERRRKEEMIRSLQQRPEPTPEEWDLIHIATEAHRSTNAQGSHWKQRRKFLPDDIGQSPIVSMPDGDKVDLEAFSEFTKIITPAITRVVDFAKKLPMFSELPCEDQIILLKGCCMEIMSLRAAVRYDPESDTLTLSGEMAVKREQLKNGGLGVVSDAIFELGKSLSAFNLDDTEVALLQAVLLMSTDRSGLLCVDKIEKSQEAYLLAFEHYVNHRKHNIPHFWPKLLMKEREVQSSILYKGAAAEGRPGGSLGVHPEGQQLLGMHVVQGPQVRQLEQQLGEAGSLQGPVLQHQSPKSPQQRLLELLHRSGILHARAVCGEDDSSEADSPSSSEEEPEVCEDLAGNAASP
Procedure, shortened: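 HepG2 cells transiently transfected with multiplexed GAL4-UAS reporter units for exogenous chimeric THRa1-Gal4; reporter mRNA measured 24 h after dosing by RT-PCR, 6-FAM labelling, HpaI digestion and capillary electrophoresis. Gain-of-signal fitted versus DMSO baseline.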

[14] = BSK_3C_VCAM1: BioMAP Diversity Plus: 3C Assay for Vascular cell adhesion molecule 1 (VCAM1) Biomarker Activity (AID 2282999); conditions: BioMAP 3C HUVEC, VCAM1 ELISA, cytokine-stimulated; actives raise or lower the signal
Procedure, shortened: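 Vascular primary endothelium (human umbilical vein) was exposed to chemicals and assayed 24 h later. VCAM-1 levels came from ELISA, with DMSO serving as baseline for bidirectional fitting.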

[15] = molecular target: Peroxisome proliferator-activated receptor gamma (Homo sapiens) (UniProt P37231); test: ATG_PPARg_TRANS: Attagene TRANS-FACTORIAL HepG2 Assay for human Peroxisome Proliferator-activated Receptor-gamma (PPARg) (AID 2283007; active = hit-call score of the fitted dose curve at least 0.9, where 1 is the maximum)
Peroxisome proliferator-activated receptor gamma (Homo sapiens), sequence (P37231 whole entry, looked up): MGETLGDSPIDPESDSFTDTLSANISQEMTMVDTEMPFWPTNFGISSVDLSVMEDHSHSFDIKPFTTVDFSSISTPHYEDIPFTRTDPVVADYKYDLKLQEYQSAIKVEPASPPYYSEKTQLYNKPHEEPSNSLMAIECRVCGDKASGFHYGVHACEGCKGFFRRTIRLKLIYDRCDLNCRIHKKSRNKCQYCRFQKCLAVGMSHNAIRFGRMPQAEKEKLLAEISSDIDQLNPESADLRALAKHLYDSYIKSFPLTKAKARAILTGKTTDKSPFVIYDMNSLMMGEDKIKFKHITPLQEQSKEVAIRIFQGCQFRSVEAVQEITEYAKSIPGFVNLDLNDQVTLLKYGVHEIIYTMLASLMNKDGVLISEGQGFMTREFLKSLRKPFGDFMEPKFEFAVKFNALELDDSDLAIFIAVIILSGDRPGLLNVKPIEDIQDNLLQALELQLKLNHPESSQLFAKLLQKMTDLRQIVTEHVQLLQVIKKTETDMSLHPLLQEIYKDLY
Procedure, shortened: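 Human hepatoma HepG2, transient MRTU transfection, 24 h treatment. mRNA reporter signal by RT-PCR plus capillary electrophoresis, fluorescence detection; fitted for increase over DMSO negative control.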

[16] = molecular target: Nuclear receptor subfamily 1 group I member 2 (Homo sapiens) (UniProt O75469); test: ATG_PXR_TRANS: Attagene TRANS-FACTORIAL HepG2 Assay for human Pregnane X Receptor (PXR) (AID 2283008; active = hit-call score of the fitted dose curve at least 0.9, where 1 is the maximum)
Nuclear receptor subfamily 1 group I member 2 (Homo sapiens), sequence (O75469 whole entry, looked up, the tested form may be a part): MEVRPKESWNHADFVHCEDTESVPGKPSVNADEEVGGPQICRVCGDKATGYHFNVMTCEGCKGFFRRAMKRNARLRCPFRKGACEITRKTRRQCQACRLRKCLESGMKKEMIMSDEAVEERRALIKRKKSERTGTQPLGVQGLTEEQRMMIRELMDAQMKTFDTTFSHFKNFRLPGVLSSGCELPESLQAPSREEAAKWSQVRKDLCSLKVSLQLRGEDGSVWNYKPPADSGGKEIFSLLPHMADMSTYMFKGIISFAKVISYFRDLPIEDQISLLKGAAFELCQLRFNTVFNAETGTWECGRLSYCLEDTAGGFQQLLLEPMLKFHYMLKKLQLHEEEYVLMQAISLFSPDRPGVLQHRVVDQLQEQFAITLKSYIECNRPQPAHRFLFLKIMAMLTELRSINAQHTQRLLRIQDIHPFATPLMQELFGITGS
Procedure, shortened: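 Transactivation by exogenous PXR–GAL4 fusion measured as reporter transcript induction after 24 h compound treatment of transfected human HepG2 cells. Read-out via RT-PCR and capillary electrophoresis of labelled fragments, fitted upward relative to DMSO.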

[17] = molecular target: Retinoic acid receptor RXR-alpha (Homo sapiens) (UniProt P19793); test: ATG_RXRa_TRANS: Attagene TRANS-FACTORIAL HepG2 Assay for human Retinoid X Receptor alpha (RXRa) (AID 2283012; active = hit-call score of the fitted dose curve at least 0.9, where 1 is the maximum)
Retinoic acid receptor RXR-alpha (Homo sapiens), sequence (P19793 whole entry, looked up, the tested form may be a part): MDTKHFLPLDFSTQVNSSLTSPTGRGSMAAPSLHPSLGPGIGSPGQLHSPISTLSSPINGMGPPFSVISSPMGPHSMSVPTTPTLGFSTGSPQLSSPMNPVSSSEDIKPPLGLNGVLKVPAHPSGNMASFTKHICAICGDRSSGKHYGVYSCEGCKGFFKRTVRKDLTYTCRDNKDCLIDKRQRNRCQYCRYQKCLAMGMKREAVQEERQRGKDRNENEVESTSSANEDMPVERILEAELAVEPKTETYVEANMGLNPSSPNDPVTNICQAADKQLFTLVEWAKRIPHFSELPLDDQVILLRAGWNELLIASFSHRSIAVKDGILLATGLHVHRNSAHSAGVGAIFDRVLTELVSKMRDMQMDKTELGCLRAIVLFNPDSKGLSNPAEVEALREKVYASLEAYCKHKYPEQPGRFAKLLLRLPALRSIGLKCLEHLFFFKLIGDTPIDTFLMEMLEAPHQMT
Procedure, shortened: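 Read-out: fluorescent reporter-transcript fragments quantified by capillary electrophoresis after RT-PCR. Transiently transfected HepG2 cells carrying GAL4-UAS reporters and NR-GAL4 chimeras were exposed to chemical for 24 h; activity scored as increase over DMSO.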

[18] = molecular target: human Peroxisome Proliferator-activated Receptor delta (PPARd), PPARD (gene 5467) (UniProt Q03181); test: ATG_PPARd_TRANS: Attagene TRANS-FACTORIAL HepG2 Assay for human Peroxisome Proliferator-activated Receptor delta (PPARd) (AID 2283002; active = hit-call score of the fitted dose curve at least 0.9, where 1 is the maximum)
human Peroxisome Proliferator-activated Receptor delta (PPARd), PPARD (gene 5467), sequence (Q03181 whole entry, looked up, the tested form may be a part): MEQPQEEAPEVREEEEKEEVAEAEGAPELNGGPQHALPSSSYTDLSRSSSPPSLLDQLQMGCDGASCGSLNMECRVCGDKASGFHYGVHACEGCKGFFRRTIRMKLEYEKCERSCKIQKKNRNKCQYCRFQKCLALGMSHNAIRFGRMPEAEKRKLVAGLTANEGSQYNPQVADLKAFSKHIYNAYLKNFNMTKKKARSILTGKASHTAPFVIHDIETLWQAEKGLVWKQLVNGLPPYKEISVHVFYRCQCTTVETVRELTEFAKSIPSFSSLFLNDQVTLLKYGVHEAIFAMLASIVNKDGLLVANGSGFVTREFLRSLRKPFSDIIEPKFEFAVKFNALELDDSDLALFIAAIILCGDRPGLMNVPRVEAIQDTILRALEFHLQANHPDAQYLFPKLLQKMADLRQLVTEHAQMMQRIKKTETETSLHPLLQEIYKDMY
Procedure, shortened: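 Measured quantity: GAL4-UAS reporter transcript induction in HepG2 after 24 h chemical dosing, with NR-Gal4 chimeras supplied by transient transfection. Detection by RT-PCR and capillary electrophoresis; upward fit against DMSO.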

[19] = molecular target: human Retinoic Acid Receptor gamma (RARg), RARG (gene 5916) (UniProt P13631); test: ATG_RARg_TRANS: Attagene TRANS-FACTORIAL HepG2 Assay for human Retinoic Acid Receptor gamma (RARg) (AID 2283009; active = hit-call score of the fitted dose curve at least 0.9, where 1 is the maximum)
human Retinoic Acid Receptor gamma (RARg), RARG (gene 5916), sequence (P13631 whole entry, looked up, the tested form may be a part): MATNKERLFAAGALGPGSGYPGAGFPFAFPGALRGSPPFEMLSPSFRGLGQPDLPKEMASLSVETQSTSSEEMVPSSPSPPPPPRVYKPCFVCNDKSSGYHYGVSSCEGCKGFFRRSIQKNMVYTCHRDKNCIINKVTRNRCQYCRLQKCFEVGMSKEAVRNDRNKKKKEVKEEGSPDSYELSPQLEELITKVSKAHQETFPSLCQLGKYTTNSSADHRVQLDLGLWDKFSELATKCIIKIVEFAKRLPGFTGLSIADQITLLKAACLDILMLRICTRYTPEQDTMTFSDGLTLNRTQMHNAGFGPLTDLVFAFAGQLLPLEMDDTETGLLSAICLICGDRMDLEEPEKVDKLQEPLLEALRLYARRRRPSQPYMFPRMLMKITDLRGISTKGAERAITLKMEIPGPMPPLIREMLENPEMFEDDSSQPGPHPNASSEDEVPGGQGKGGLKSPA
Procedure, shortened: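 Readout: reporter transcript levels via RT-PCR, 6-FAM primer-extension labelling, HpaI digestion and capillary electrophoresis. Cells: HepG2 carrying transfected RARg-GAL4 chimera plus UAS reporter set. Dosing 24 h; DMSO negative control.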

Measured: AC50

CC[C@H]1OC(=O)[C@H](C)[C@@H](O[C@H]2C[C@@](C)(OC)[C@@H](O)[C@H](C)O2)[C@H](C)[C@@H](O[C@@H]2O[C@H](C)C[C@H](N(C)C)[C@H]2O)[C@](C)(O)C[C@@H](C)C(=O)[C@H](C)[C@@H](O)[C@]1(C)O
not listed: [14] | [15] | [16] | [17] | [18] | [19]
inactive: all other assays above

CC(C)=CCCC(C)CCO (configuration not stated)
active: [2] 134 µM | [8] 65.5 µM | [15] 42.6 µM
not listed: [12] | [13] | [17] | [18] | [19]
inactive: all other assays above

CCOCCOCCOCCO
not listed: [8] | [11] | [12] | [16] | [18] | [19]
inactive: all other assays above

CCOc1cccc(-n2cc(C(=O)N3CCN(c4cc(C(=O)O)c5ccccc5c4)CC3)nc2-c2ccc(C)cc2)c1
active: [2] 8.42 µM | [3] 25.4 µM | [5] 28.7 µM | [6] 13.9 µM | [7] 33.1 µM | [9] 29.7 µM | [10] 13.5 µM | [15] 7.92 µM
inactive: [1] | [4] | [18] | [17] | [13]

CCOC(=O)CC(CC(=O)OCC)(OC(C)=O)C(=O)OCC
active: [2] 61.4 µM | [15] 52.3 µM
not listed: [11] | [18] | [19]
inactive: all other assays above

O=c1n(CC2CO2)c(=O)n(CC2CO2)c(=O)n1CC1CO1 (configuration not stated)
active: [1] 31.7 µM | [2] 7.56 µM | [3] 48.5 µM | [4] 24.7 µM | [5] 11.3 µM | [6] 20 µM | [14] 26.3 µM | [7] 23.2 µM | [10] 1.46 µM
inactive: [8] | [18] | [9] | [15] | [11] | [13]

CC(C)c1cccc(C(C)C)c1N1C(=O)c2ccc(O)cc2C1=O
active: [2] 25.2 µM | [3] 76.2 µM | [4] 166 µM | [6] 19 µM | [7] 30.8 µM | [10] 3.32 µM | [16] 0.242 µM
not listed: [8] | [11] | [13] | [14]
inactive: all other assays above

CCOCCO
inactive: [1] | [2] | [3] | [4] | [6] | [7] | [9] | [10]
